Measured values as given in PubChem BioAssay (NCI).
Compounds without any hit were thinned out: in the full panel of roughly 83,000, 20% have a hit.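 Cells were grown in 96-well plates and exposed to the test compound at a single concentration for 48 hours; results are reported as percent growth, with values below 10 considered active.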 Values without a mark were called inactive. Activity calls are given as the source filed them.

What was measured:
Assay in all cases: NCI-60 one-dose screen, 48 h (100 = growth as untreated, 0 = no growth, -100 = all killed)
Conditions in all cases: 10 µM unless noted
[1] = system: HT29 colon
[2] = system: SNB-75 CNS
[3] = system: SNB-19 CNS
[4] = system: U251 CNS
[5] = system: SK-MEL-5 melanoma
[6] = system: UACC-62 melanoma
[7] = system: LOX IMVI melanoma
[8] = system: SK-MEL-28 melanoma
[9] = system: SK-MEL-2 melanoma
[10] = system: EKVX NSCLC
[11] = system: SN12C renal
[12] = system: UO-31 renal
[13] = system: TK-10 renal
[14] = system: ACHN renal
[15] = system: CAKI-1 renal
[16] = system: A498 renal
[17] = system: MOLT-4 leukemia
[18] = system: SR leukemia
[19] = system: CCRF-CEM leukemia

Structure (SMILES) | growth [1] | growth [2] | growth [3] | growth [4] | growth [5] | growth [6] | growth [7] | growth [8] | growth [9] | growth [10] | growth [11] | growth [12] | growth [13] | growth [14] | growth [15] | growth [16] | growth [17] | growth [18] | growth [19]
O=C1NCN(CCO)CN1 | 99.8% | 100% | 100% | 109% | 106% | 92.8% | 103% | 110% | 108% | 98.9% | 96.5% | 97.2% | 107% | 104% | 92.8% | 106% | 121% | 122% | –
O=C(/C=C/c1cc2ccccc2[nH]c1=O)c1ccc(Cl)cc1 | 6.1% (active) | 16.8% | 47.6% | 24.8% | 56.2% | 31.4% | -69.2% (active) | 80.1% | 18.8% | 63.7% | 47.4% | 29.8% | 48.5% | 51.6% | 42.1% | 13.7% | 2.61% (active) | – | –
Cc1cc(N2CCOCC2)nc(N2CCOCC2)n1 | 103% | 94.4% | 99.7% | 102% | 102% | 99% | 104% | 113% | 90.6% | 95.7% | 95.5% | -1.48% (active) | 92.2% | 108% | 96.7% | 100% | 104% | 105% | 95.3%
Cc1cc(NC(=O)Nc2cccc3ccccc23)no1 | 108% | 91.4% | 105% | 93.6% | 99% | 90.6% | 95.9% | 116% | 101% | 102% | 109% | 89% | 146% | 98.4% | 104% | 126% | 106% | 81.2% | 107%
COc1cc(NC(=O)c2cc3ccccc3cc2O)c(OC)cc1Cl | 64.8% | 40.9% | 16% | 13.1% | -41.9% (active) | 24% | 3.45% (active) | 43.6% | -17.2% (active) | 9.25% (active) | 10.2% | -25.8% (active) | 22.6% | 3.75% (active) | -2.48% (active) | 25.4% | -18.8% (active) | 1.88% (active) | -17.4% (active)
CC(=O)c1cc(C(=O)c2ccc3c(c2)Sc2ccccc2N3)c2c(C)cc(C)cn12 | -15% (active) | -2.02% (active) | 36.5% | 14.6% | -36.5% (active) | 23.1% | 16.6% | 40.4% | 26.3% | 34.3% | 20.7% | 22.5% | 34.6% | 12.2% | 9.64% (active) | -27.3% (active) | 19.2% | 5.45% (active) | –
CN(CC(=O)Nc1nc2ccccc2[nH]1)S(=O)(=O)c1ccc(Cl)cc1 | 64.7% | 101% | 92.4% | 78.9% | 84.1% | 66.9% | 64.7% | 121% | 53.7% | 95.4% | 93.9% | 28.8% | 118% | 83.5% | 89.8% | 91.7% | 58.5% | 89.9% | –
COc1ccc(C2=NN(C(C)=O)C(c3cc(OC)c(OC)c(OC)c3)C2)cc1 (stereo not given) | 103% | 96.6% | 90.7% | 105% | 92.6% | 101% | 90.6% | 129% | 99% | 95.2% | 109% | 80% | 152% | 104% | 100% | 96.5% | 118% | -9.78% (active) | 75.5%
Clc1ccc(-n2cnc3c(Cl)ncnc32)cc1Cl | 74.8% | 99.5% | 91.5% | 78.2% | 103% | 85.4% | 36.6% | 64.1% | 89.7% | – | 100% | 114% | 89.3% | 95.7% | 28.4% | – | 82.6% | 19.5% | –
COc1ccc2c(c1)C(=O)/C(=C/c1ccc([N+](=O)[O-])s1)O2 | -22.7% (active) | 12.2% | -5.72% (active) | -50.7% (active) | -13.5% (active) | -48% (active) | -24.9% (active) | -33.9% (active) | -49.1% (active) | – | -8.43% (active) | -79.1% (active) | -15.3% (active) | -54% (active) | 29.7% | 99.6% | 5.68% (active) | 11.4% | –
O=C1C(Cl)=C(N=Nc2c(Cl)c(O)c3ccccc3c2O)C(=O)c2ccccc21 | 76.3% | 85.8% | 66.3% | 53.3% | 53.1% | 5.34% (active) | 43% | 67.3% | 98.5% | – | 71.8% | 70.4% | 116% | 77% | 88.9% | 63.6% | 62.1% | 34.9% | 43.5%
O=C(N1CCC(CN=c2cc3n(-c4ccc(Cl)cc4)c4ccccc4nc-3cc2Nc2ccc(Cl)cc2)CC1)N1CC1 | -97.9% (active) | -60.6% (active) | -67.7% (active) | -62.5% (active) | -97.6% (active) | -77.5% (active) | -67.5% (active) | -90.8% (active) | -80.8% (active) | -62.5% (active) | -76% (active) | -96.3% (active) | -42.9% (active) | -71.7% (active) | – | -59.9% (active) | -22.6% (active) | -74.5% (active) | –
O=C(Cn1ccnc1)NC(c1ccccc1)c1ccccc1 | 104% | 73.4% | 95.1% | 101% | 99.8% | 89.7% | 98% | 98.2% | 106% | 97.5% | 97% | 89.5% | – | 91.9% | 96.7% | 67.6% | 107% | 98.4% | 108%
O=C1CCCN1C1CCN(Cc2cc3ccccc3[nH]c2=O)c2ccccc21 (stereo not given) | 92.9% | 79.3% | 96.8% | 96.1% | 86.1% | 85.5% | 90.4% | 103% | 96.1% | 79% | 88.3% | 52.5% | 93.3% | 89.1% | – | 111% | 68.7% | 73.1% | 76.4%
N#CCNc1ccccc1N | 86.4% | 77.8% | 117% | 97.2% | 96% | 95.3% | 95.1% | 110% | 107% | 89.6% | 104% | 65.1% | 104% | – | – | 104% | 85.1% | 116% | –
Cc1nc2c(O)cccc2cc1CO | 99.8% | 78.2% | 104% | 109% | 98.5% | 94.6% | 106% | 139% | 122% | 107% | 105% | 103% | 168% | – | 104% | 131% | 105% | 67.7% | 107%
